Test systems include SK-MEL-2 melanoma; EKVX NSCLC; SN12C renal; UO-31 renal; TK-10 renal; ACHN renal; CAKI-1 renal; A498 renal; CCRF-CEM leukemia; SR leukemia; RPMI-8226 leukemia; OVCAR-8 ovarian; OVCAR-5 ovarian; SK-OV-3 ovarian; IGROV1 ovarian; OVCAR-3 ovarian; HS 578T breast; NCI/ADR-RES ovarian; OVCAR-4 ovarian.
What all share (test): NCI-60 one-dose screen, 48 h (100 = growth as untreated, 0 = no growth, -100 = all killed)
What all share (details): 10 µM unless noted

Compounds without any hit were thinned out: in the full panel of roughly 83,000, 20% have a hit.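 The test compound was applied at a single concentration to cells in 96-well plates for 48 hours, and percent growth was recorded.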 A number with no mark means an inactive call. Active and inactive are the calls of the source. The calls were made as follows: active = growth percent below 10; inactive = the rest.

On to `COC(=O)[C@]12CC[C@@H](C)[C@H](C)[C@@H]1C1=CC[C@@H]3[C@@]4(C)C(C=O)=C[C@@](C)(COC(C)=O)[C@@H]4[C@H](O)C[C@@]3(C)[C@]1(C)CC2`, for which the growth in the assay with SK-MEL-2 melanoma was -25.4% (active); with EKVX NSCLC, 20%; in the assay with SN12C renal it was -19.3% (active); in the assay with UO-31 renal, -26.2% (active); in the assay on TK-10 renal, -8.86% (active); in the assay with ACHN renal, -54.3% (active). The growth is 1.42% (active) in the assay on CAKI-1 renal; 28.3% in the assay with A498 renal; 1.74% (active) with CCRF-CEM leukemia; -26.2% (active) with SR leukemia; -17% (active) in the assay on RPMI-8226 leukemia; -0.958% (active) in the assay with OVCAR-8 ovarian. In addition, the growth in the assay with OVCAR-5 ovarian was -28.3% (active); with SK-OV-3 ovarian it was 6.14% (active); in the assay on IGROV1 ovarian, 2.81% (active); in the assay on OVCAR-3 ovarian, -85.7% (active); in the assay on HS 578T breast it was -18.3% (active); with NCI/ADR-RES ovarian, 2.88% (active).

As to `CCc1c2c(nc3ccc(OC(=O)NCc4ccc(B5OC(C)(C)C(C)(C)O5)cc4)cc13)-c1cc3c(c(=O)n1C2)COC(=O)[C@]3(O)CC`, the growth with SK-MEL-2 melanoma is -28% (active); in the assay with EKVX NSCLC it was 35.3%; with SN12C renal, -0.279% (active); with UO-31 renal, -67.7% (active); in the assay with TK-10 renal, 0.387% (active); with ACHN renal, -61.5% (active). Further, the growth in the assay with CAKI-1 renal is -43.3% (active); in the assay on A498 renal, -63.1% (active); in the assay on CCRF-CEM leukemia it was 19.8%; in the assay with RPMI-8226 leukemia, 10.1%; in the assay on OVCAR-8 ovarian, 4.49% (active); in the assay with OVCAR-5 ovarian, -12.3% (active). Also, the growth in the assay with OVCAR-4 ovarian is 6.46% (active); in the assay on SK-OV-3 ovarian, -1.86% (active); in the assay with IGROV1 ovarian it was 11%; in the assay on OVCAR-3 ovarian, -24.7% (active); in the assay on HS 578T breast, 23.4%; in the assay on NCI/ADR-RES ovarian it was -6.58% (active).

Consider `Cc1c(C(=O)N[C@@H](Cc2ccccc2)C(=O)C(=O)NCCc2ccccc2)[nH]c2ccccc2c1=O`, for which the growth was 111% with SK-MEL-2 melanoma; 97.1% with EKVX NSCLC; 83.4% in the assay with SN12C renal; 103% in the assay on UO-31 renal; 118% with TK-10 renal; 101% with ACHN renal. Besides, the growth was 95.9% with CAKI-1 renal; 86.5% in the assay on A498 renal; 104% in the assay on CCRF-CEM leukemia; 89.8% in the assay on RPMI-8226 leukemia; 98.6% in the assay with OVCAR-8 ovarian; 102% in the assay with OVCAR-5 ovarian. Moreover, the growth is 94% with OVCAR-4 ovarian; 107% in the assay with SK-OV-3 ovarian; 95.3% in the assay on IGROV1 ovarian; 105% in the assay on OVCAR-3 ovarian; 105% in the assay with HS 578T breast; 100% in the assay on NCI/ADR-RES ovarian.

Turning to `NS(=O)(=O)c1ccc(-n2nc(C(=O)N/N=C\c3ccc(F)cc3)cc2-c2ccc(Cl)cc2)cc1`, the growth is 96.5% in the assay on SK-MEL-2 melanoma; 75.1% in the assay with EKVX NSCLC; 90.7% with SN12C renal; 62.4% in the assay on UO-31 renal; 136% with TK-10 renal; 90% in the assay with ACHN renal. Also, the growth with CAKI-1 renal is 60.6%; in the assay with A498 renal, 68.5%; in the assay with CCRF-CEM leukemia, 103%; in the assay on RPMI-8226 leukemia, 104%; with OVCAR-8 ovarian, 96.8%; with OVCAR-5 ovarian, 103%. Besides, the growth in the assay on OVCAR-4 ovarian is 97.8%; in the assay with SK-OV-3 ovarian it was 93.5%; in the assay with IGROV1 ovarian, 76.1%; in the assay on OVCAR-3 ovarian it was 99.8%; in the assay on HS 578T breast it was 86%; with NCI/ADR-RES ovarian it was 106%.

Take `O=S(=O)(Nc1cccc(Cl)c1)c1ccc(-c2cnc(C3CC3)o2)cc1`: the growth with SK-MEL-2 melanoma was 58.8%; in the assay on EKVX NSCLC, 35.1%; with SN12C renal, 39.7%; with UO-31 renal, 35.5%; in the assay on TK-10 renal, 45.9%; with ACHN renal, 37.1%. The growth with CAKI-1 renal is 29.8%; in the assay with A498 renal, -3.4% (active); in the assay on CCRF-CEM leukemia, 12.8%; in the assay with RPMI-8226 leukemia, 17.8%; in the assay on OVCAR-8 ovarian, 33.5%; in the assay on OVCAR-5 ovarian, 37.2%. Besides, the growth with OVCAR-4 ovarian was 41.7%; in the assay on SK-OV-3 ovarian, 34.3%; in the assay on IGROV1 ovarian it was 26.4%; in the assay on OVCAR-3 ovarian, -9.95% (active); in the assay with HS 578T breast it was 1.3% (active); in the assay on NCI/ADR-RES ovarian, 18.9%.

With `CCN1C(=O)N(CC)C2Nn3c(s/c(=C4\C(=O)N(C)c5ccccc54)c3=O)=NC21` (stereo unspecified), the growth in the assay on SK-MEL-2 melanoma is 48.2%; in the assay on EKVX NSCLC, 71.2%; in the assay on SN12C renal it was 43.4%; in the assay on UO-31 renal, 48.6%; in the assay with TK-10 renal, 8.83% (active); in the assay on ACHN renal it was 46.9%. The growth with CAKI-1 renal is 36%; with A498 renal it was -2.65% (active); in the assay on CCRF-CEM leukemia, 35.8%; in the assay on RPMI-8226 leukemia, 48.2%; with OVCAR-8 ovarian, 38%; in the assay with OVCAR-5 ovarian, 53.8%. Besides, the growth is 59.6% with OVCAR-4 ovarian; 63.4% in the assay with SK-OV-3 ovarian; 43.3% in the assay on IGROV1 ovarian; 8.52% (active) in the assay on OVCAR-3 ovarian; 38.3% with HS 578T breast; 6.8% (active) in the assay on NCI/ADR-RES ovarian.

`CCOc1c(C#N)nnc2c(C#N)c(NC(=O)c3ccccc3)nn12`: the growth in the assay on SK-MEL-2 melanoma was 112%; in the assay on EKVX NSCLC, 93.8%; with SN12C renal it was 100%; in the assay with UO-31 renal, 86.3%; with TK-10 renal, 116%; in the assay with ACHN renal, 98.4%. In addition, the growth in the assay on CAKI-1 renal is 93.7%; with A498 renal, 93.4%; in the assay on CCRF-CEM leukemia it was 102%; in the assay with RPMI-8226 leukemia, 111%; in the assay with OVCAR-8 ovarian, 93.8%; with OVCAR-5 ovarian it was 102%. Also, the growth with OVCAR-4 ovarian was 110%; with SK-OV-3 ovarian, 97.1%; with IGROV1 ovarian, 101%; in the assay on OVCAR-3 ovarian, 106%; in the assay with NCI/ADR-RES ovarian, 100%.

`CNC(=O)c1cc(Oc2cccc3nc(Nc4ccc(F)c(Cl)c4)ccc23)ccn1`: the growth is 90.8% in the assay with SK-MEL-2 melanoma; 69.5% in the assay on EKVX NSCLC; 60.4% with SN12C renal; 68.7% in the assay with UO-31 renal; 52.9% with TK-10 renal; 75.3% in the assay with ACHN renal. In addition, the growth with CAKI-1 renal was 97%; in the assay with A498 renal it was 60.4%; with CCRF-CEM leukemia it was 60.3%; in the assay with RPMI-8226 leukemia, 54.1%; in the assay on OVCAR-8 ovarian it was 44.8%; in the assay with OVCAR-5 ovarian it was 91.9%. Also, the growth in the assay on OVCAR-4 ovarian was 40.1%; in the assay on SK-OV-3 ovarian, 70.1%; in the assay on IGROV1 ovarian it was 44.5%; in the assay with OVCAR-3 ovarian, 64.6%; with HS 578T breast, 70%; in the assay on NCI/ADR-RES ovarian, 57.4%.

As for `CCN(CC)CCCC(C)Nc1c2ccc(Cl)cc2nc2ccc(O)cc12` (stereo unspecified), the growth is 52.6% with SK-MEL-2 melanoma; 48.6% in the assay on EKVX NSCLC; 30.8% in the assay on SN12C renal; 34.4% with UO-31 renal; 55% in the assay with TK-10 renal; 24.2% in the assay on ACHN renal. For the same compound, the growth with CAKI-1 renal was 70.9%; with A498 renal, 90.7%; in the assay with CCRF-CEM leukemia it was 48.3%; in the assay with RPMI-8226 leukemia it was 21.8%; in the assay on OVCAR-8 ovarian, 30.1%; with OVCAR-5 ovarian it was 74.3%. Further, the growth in the assay on OVCAR-4 ovarian is 24.6%; in the assay with SK-OV-3 ovarian, 58.1%; in the assay with IGROV1 ovarian, 53.8%; with OVCAR-3 ovarian, 54.8%; in the assay with HS 578T breast it was 58%; in the assay on NCI/ADR-RES ovarian, 77.3%.

The values are drawn from PubChem BioAssay (NCI).
